Test systems include MAPKAPK5; MARK1; MARK2; MARK3; MARK4; MAST1.
What all share (conditions): concentration: 1 μM, replicates: in singlicate; n = 1
A further assay has as its system T1, MEK1.
T1 construct: gene MAP2K1

The test system of another assay is T2, MEK2.
T2 construct: gene MAP2K2

For a further assay, the system named is T3, MEK3.
T3 construct: gene MAP2K3

The next assay deals with T4, MEK4.
T4 construct: gene MAP2K4
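Note: KINOMEscan kinase panel screen.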

Take `O=C(O)C(F)(F)F.O=c1[nH]ccc2nc(N[C@@H]3CCNC3)nc(Nc3ccc4c(c3)S(=O)(=O)CC4)c12` [GSK2181306]: the “%Inh” value in the assay on MAPKAPK5 is given as 90.4%; with MARK1 it was 65%; with MARK2, 91.7%; in the assay on MARK3 it was 70%; with MARK4, 81%; in the assay with MAST1, 12%. Further, the “%Inh” value is recorded as 97.5% in the assay on MEK1, 94.7% in the assay on MEK2, 93.5% in the assay with MEK3 and 91% in the assay with MEK4.

As to `COc1cccc2c(-c3ccncc3)c(-c3ccc(F)cc3)nn12` [GW468513], the “%Inh” value was 0% in the assay with MAPKAPK5; 0% with MARK1; 0% in the assay on MARK2; 0% in the assay with MARK3; 3% in the assay with MARK4; 15% with MAST1. In addition, the “%Inh” value with MEK1 came out at 0%; in the assay with MEK2 it was 1%; in the assay on MEK3 it was 0%; with MEK4 it was 19%.

On to `CN(C)c1ncnc2nc[nH]c12` [SKF-31736], for which the “%Inh” value amounted to 0% in the assay with MAPKAPK5; 0% in the assay with MARK1; 9% with MARK2; 23% in the assay on MARK3; 9% with MARK4; 49% in the assay with MAST1. Moreover, the “%Inh” value with MEK1 was determined as 28%; in the assay with MEK2, 46%; with MEK3 it was 54%; in the assay on MEK4, 8%.

With `Cl.Cl.NC(CNC(=O)c1cc(Br)c(-c2ccnc3[nH]ccc23)s1)c1ccccc1` (stereo not drawn) [GSK1322949], the “%Inh” value in the assay with MAPKAPK5 is listed as 0%; in the assay with MARK1, 0%; in the assay with MARK2, 22%; with MARK3, 0%; in the assay on MARK4, 0%; with MAST1, 29%. For the same molecule, the “%Inh” value is reported as 0% in the assay with MEK1, 0% in the assay on MEK2, 74% in the assay with MEK3 and 57% with MEK4.

Consider `CC(C)c1nc(-c2ccc(F)c(NS(=O)(=O)c3c(F)cccc3F)c2)c(-c2ccnc(Nc3ccc(N4CCOCC4)nc3)n2)s1` [GSK1804250], for which the “%Inh” value is on record as 0% in the assay on MAPKAPK5; 0% with MARK1; 15% in the assay with MARK2; 0% in the assay on MARK3; 16% in the assay with MARK4; 0% in the assay with MAST1. In addition, the “%Inh” value in the assay on MEK1 is 17%; with MEK2 it was 27%; with MEK3 it was 19%; in the assay with MEK4 it was 100%.

As to `N#Cc1cnc2cc(-c3cnc(CNCCN4CCOCC4)s3)ccc2c1Nc1ccc(Oc2ccccc2)cc1` [GW664114], the “%Inh” value in the assay on MAPKAPK5 stood at 0%; with MARK1, 35%; in the assay on MARK2, 0%; with MARK3 it was 9%; with MARK4 it was 5%; in the assay with MAST1, 0%. The “%Inh” value in the assay on MEK1 was 100%; in the assay on MEK2, 100%; with MEK3, 9%; with MEK4, 80%.

As to `COC(=O)Nc1nc2cc(Oc3ccc(NC(=O)Nc4cccc(SC)c4)cc3)ccc2[nH]1.Cl` [GW697999], the “%Inh” value in the assay with MAPKAPK5 turned out to be 0%; with MARK1 it was 0%; in the assay on MARK2, 0%; with MARK3, 0%; in the assay with MARK4, 9%; with MAST1 it was 14%. Besides, the “%Inh” value with MEK1 worked out at 0%; in the assay on MEK2 it was 0%; in the assay on MEK3, 0%; with MEK4 it was 12%.

For the molecule `COc1cc(Nc2nccc(N3CCC(NS(=O)(=O)c4ccc(NC(C)=O)cc4)CC3)n2)cc(OC)c1OC` [GSK1379825], the “%Inh” value was determined as 0% in the assay on MAPKAPK5; 14% in the assay on MARK1; 1% in the assay on MARK2; 0% in the assay with MARK3; 15% with MARK4; 13% with MAST1. In addition, the “%Inh” value in the assay on MEK1 came to 0%; in the assay with MEK2, 0%; with MEK3 it was 6%; in the assay with MEK4 it was 14%.

For the molecule `COc1cccc(NC(=O)NCCNc2ccnc(Nc3ccc(F)cc3)n2)c1` [GSK1379879], the “%Inh” value in the assay on MAPKAPK5 was 0%; with MARK1 it was 0%; in the assay on MARK2, 0%; with MARK3, 0%; in the assay on MARK4 it was 5%; with MAST1, 0%. Also, the “%Inh” value in the assay with MEK1 is 19%; in the assay with MEK2 it was 0%; with MEK3, 10%; in the assay on MEK4, 5%.

On to `Nc1ncc(-c2cn[nH]c2)c2scc(-c3ccc4c(c3)CCN4C(=O)Cc3ccccc3)c12` [GSK2593067], for which the “%Inh” value in the assay on MAPKAPK5 was 0%; with MARK1, 0%; in the assay on MARK2, 7%; in the assay with MARK3 it was 0%; in the assay with MARK4, 7%; in the assay on MAST1, 0%. Also, the “%Inh” value in the assay with MEK1 was determined as 0%; with MEK2 it was 0%; with MEK3, 0%; in the assay on MEK4, 60%.

Turning to `Fc1cc(Cl)ccc1Nc1ccnc2cc(-c3ccc(CN4CCOCC4)o3)ccc12` [GW560109], the “%Inh” value is on record as 0% with MAPKAPK5; 0% in the assay on MARK1; 0% in the assay on MARK2; 2% in the assay on MARK3; 0% in the assay on MARK4; 3% with MAST1. The “%Inh” value came out at 0% with MEK1, 38% in the assay on MEK2, 0% with MEK3 and 31% in the assay on MEK4.

Regarding `N#CC1(c2cccc(C(=O)Nc3cccc(Oc4ccc5nc(NC(=O)C6CC6)sc5n4)c3)c2)CC1`, the “%Inh” value with MAPKAPK5, with MARK1, in the assay on MARK2, in the assay with MARK3, with MARK4 and with MAST1 was 0% throughout. Moreover, the “%Inh” value is 18% in the assay on MEK1, 19% with MEK2, 11% in the assay with MEK3 and 0% in the assay on MEK4.

For `COc1cc(Nc2ccnc3cc(-c4ccncc4)ccc23)cc(OC)c1OC.Cl` [GW494610], the “%Inh” value amounted to 0% in the assay on MAPKAPK5; 1% in the assay with MARK1; 0% in the assay on MARK2; 0% in the assay on MARK3; 9% in the assay with MARK4; 15% in the assay on MAST1. The “%Inh” value with MEK1 is 14%; in the assay with MEK2 it was 0%; in the assay with MEK3 it was 0%; in the assay with MEK4, 27%.

For the molecule `O=C(Nc1n[nH]c2nc(-c3cccc(O)c3)ccc12)C1CC1` [SB-711805], the “%Inh” value was found to be 3% in the assay on MAPKAPK5; 31% in the assay with MARK1; 30% in the assay on MARK2; 0% in the assay with MARK3; 0% with MARK4; 42% in the assay on MAST1. For the same molecule, the “%Inh” value came out at 10% in the assay on MEK1, 10% with MEK2, 41% with MEK3 and 12% in the assay on MEK4.

For `COc1ccc(C2=C(Nc3cccc(O)c3)C(=O)NC2=O)cc1` [SB-390766], the “%Inh” value in the assay on MAPKAPK5 was 0%; in the assay on MARK1 it was 46%; in the assay with MARK2, 0%; with MARK3 it was 0%; in the assay with MARK4 it was 19%; in the assay with MAST1, 0%. Besides, the “%Inh” value in the assay with MEK1, with MEK2, in the assay on MEK3 and in the assay with MEK4 was 0% throughout.

(Values after PMC5540273 (PLoS ONE, 2017).)
